In all, about 68,000 compounds went through this assay and about 2,700 (4%) showed an effect of 50% or more. The full list was thinned out, with strong results kept by preference.
These compounds were tested on Plasmodium berghei (assay: Screen against P. berghei liver stage (PbLuc), transformed with Luciferase, at 2uM). Conditions: tested at 2 uM.
Assay type: functional, HepG2
`CC(C)c1nnc(NC(=O)CSCc2cc(=O)n3ccccc3n2)s1` gave an INHIBITION of 1.87%.
`Cc1nc(C)n(CC2CCCN(Cc3cccc(F)c3F)C2)n1` (configuration not stated) showed an INHIBITION of 2.18%.
`Cc1cnn(CC2CCCN2C(=O)c2sccc2C#N)c1` (configuration not stated) was tested, and the INHIBITION was 16.25%.
Compound `Cc1csc(C2CCCN(C(=O)Cn3ccccc3=O)C2)n1` (configuration not stated) has an INHIBITION of 42.29%.
`O=C(CCCn1cncn1)N1CCCC1c1noc(C2CC2)n1` (configuration not stated) showed an INHIBITION of 8.65%.
`Cn1nc(CNC(=O)NCc2ccc(Cl)cc2)c2c1CCOC2` was tested, and the INHIBITION was -18.29%.
Compound `O=S(=O)(c1ccccc1)N1CCC2(CCCN2Cc2ccc(Cl)cc2)C1` (configuration not stated) has an INHIBITION of -28.17%.
Work on `O=C(Nc1cc(C(F)(F)F)c[nH]c1=O)C1CCCNC1` (configuration not stated) yielded an INHIBITION of -50.41%.
`NCCC(=O)N1CCC2(CC1)CN(C(=O)Cc1ccc(Cl)cc1)CCO2` showed an INHIBITION of 10.62%.
For `O=S(=O)(NCC1(O)CCOCC1)c1c(F)cccc1F`, the INHIBITION was 43.15%.
With `CNS(=O)(=O)c1cnccc1N1CCN(C(C)C)CC1` the INHIBITION was 15.75%.
With `CC(C)c1cc(C(=O)NCC2CCCN(C(C)C)C2)n(C)n1` (configuration not stated) the INHIBITION was 48.04%.
Work on `COCCn1ccc(=O)c(OCC(=O)Nc2ccc(OC)c(Cl)c2)c1C` yielded an INHIBITION of 30.58%.
`Cc1noc(C2CCCN(C(=O)CCNc3ncccn3)C2)n1` (configuration not stated) was tested, and the INHIBITION was 31.78%.
In the case of `CS(=O)(=O)c1cn[nH]c1C1CCCCN1C(=O)c1cnccn1` (configuration not stated), the INHIBITION is reported as 17.39%.
Work on `COC(=O)N1CCCC(C(=O)NCc2cc3cccc(OC)c3o2)C1` (configuration not stated) yielded an INHIBITION of 33.01%.
Compound `CCc1nc(CCNS(=O)(=O)c2cccc(C(=O)N(C)CC)c2)cs1` has an INHIBITION of 34.18%.
With `CC1CCN(C(=O)c2cccc3ncccc23)CC1` the INHIBITION was -29.11%.
`CCn1nc(C)c2ncnc(N(C)Cc3ccco3)c21` gave an INHIBITION of 46.92%.
For `CCc1ncncc1C(=O)Nc1ccc2ccn(CCN(C)C)c2c1`, the INHIBITION was 38.87%.
`CC[C@@H]1N(Cc2ccc(F)cc2)CCC[C@]12CCC(=O)N2CCOC` was tested, and the INHIBITION was 1.78%.
In the case of `COc1ccc(C(C)NCc2c[nH]nc2C)cc1Br` (configuration not stated), the INHIBITION is reported as -8.5%.
In the case of `CC(C)C(O)CCNC(=O)Nc1cc(F)ccc1-n1cccn1` (configuration not stated), the INHIBITION is reported as 37.43%.
`COCCN1C[C@@H]2[C@@H](OC)CCN(Cc3ccsc3)[C@@H]2C1` was tested, and the INHIBITION was 20.91%.
`COc1ccc2cc(NC(=O)CCNc3nc(C)cc(C)n3)cnc2c1` showed an INHIBITION of -6.83%.
Compound `CC(C)CN(C)Cc1c[nH]nc1-c1ccc(F)cc1F` has an INHIBITION of -22.69%.
`O=C(NCCNc1cnccn1)c1scnc1Cl` gave an INHIBITION of -6.71%.
Compound `CC(C)C1CN(C(=O)c2cc(=O)[nH]c(=O)[nH]2)CCCN1CC1CC1` (configuration not stated) has an INHIBITION of -15.77%.
Compound `Cc1cc(C(=O)N2CCN(c3ccncc3Cl)CC2)n(C)n1` has an INHIBITION of 64.35%.
Compound `Cc1cccc(C(=O)NC2CCN(c3cnn(C)c3)C2=O)c1C` (configuration not stated) has an INHIBITION of 13.53%.
With `CCn1nc(C)c(C(C)NC(=O)c2cnc(N(C)C)nc2C)c1C` (configuration not stated) the INHIBITION was -12.22%.
In the case of `COCc1cc(N(CC(F)F)C2CC2)n2ncnc2n1`, the INHIBITION is reported as 3.59%.
In the case of `c1ccc2sc(CN3CCOC(Cn4cccn4)C3)nc2c1` (configuration not stated), the INHIBITION is reported as -88.54%.
Work on `CCCc1nc(CN2CCOC(Cn3cncn3)C2)cs1` (configuration not stated) yielded an INHIBITION of 53.98%.
In the case of `Cc1cnc(N)c(C(=O)C2CCN(C(=O)c3cnc(C)cn3)CC2)c1`, the INHIBITION is reported as 25.72%.
In the case of `Cc1cc(CN2CCN(C(=O)NCc3ccc(C)s3)CC2)on1`, the INHIBITION is reported as 6.63%.
`CC(C)c1cccc(CSc2nnc(CN3CCCC3=O)o2)n1` was tested, and the INHIBITION was -12.97%.
`Cn1c(=O)c2c(n3ncnc13)NC(=O)CC2c1ccc(F)cc1` (configuration not stated) was tested, and the INHIBITION was 53.55%.
`CCS(=O)(=O)c1ccc(N2CCC(N)CC2)cc1` was tested, and the INHIBITION was 67.9%.
For `CC(C)c1cc2c(s1)NC(c1ccccc1)NC2=O` (configuration not stated), the INHIBITION was 51.76%.
In the case of `COCC1CN(C(=O)Cc2cccc(F)c2)Cc2ccnn2C1` (configuration not stated), the INHIBITION is reported as 13.52%.
`COCC1CN(Cc2ccc(C)o2)Cc2nnn(C)c21` (configuration not stated) was tested, and the INHIBITION was 38.83%.
`O=C(c1ccsc1)N1CCN2C[C@H](OCc3ccccn3)C[C@H]2C1` showed an INHIBITION of 53.08%.
`CS(=O)(=O)NC[C@@H]1OC[C@H]2CN(C(=O)c3ccccc3)CC[C@H]21` was tested, and the INHIBITION was 39.18%.
In the case of `O=C(Nc1ncc[nH]1)c1cc(-c2cccnc2)n[nH]1`, the INHIBITION is reported as -36.68%.
With `CC(C)N1CCC(c2n[nH]cc2S(C)(=O)=O)CC1` the INHIBITION was 53.59%.
`O=C1Nc2ccccc2C12CCN(Cc1nccs1)CC2` showed an INHIBITION of 21.61%.
In the case of `CN(Cc1cnc(N)nc1)C(=O)c1coc(COc2cccc(F)c2)n1`, the INHIBITION is reported as 51.31%.
`O=C(Cc1ccccn1)N1CCc2nc(-c3cnccn3)nc(O)c2C1` gave an INHIBITION of 41.31%.
`Cn1ncnc1CNC1CCc2cc(Cl)ccc21` (configuration not stated) gave an INHIBITION of 74.44%.
Compound `COCCNC(=O)c1cnc(N(C)C)nc1C` has an INHIBITION of 12.85%.
`COc1ccc(NC(=O)C2CC2)cc1OCc1cccnc1` gave an INHIBITION of 21.24%.
Work on `CCc1noc(CN(CC)C(=O)CC2C(=O)NCCN2CC=C(C)C)n1` (configuration not stated) yielded an INHIBITION of 3.66%.
With `Cc1ccccc1C1(CNC(=O)CCN2C(=O)CCC2=O)CC1` the INHIBITION was 26.76%.
Compound `Cc1nc2c(c(N(C)C)n1)CCN(C(=O)c1sccc1S(N)(=O)=O)C2` has an INHIBITION of -22.79%.
`COc1cccc(CC2(CO)CCCN(c3nccs3)C2)c1` (configuration not stated) showed an INHIBITION of 14.21%.
With `O=C1CN(c2ccc(CNC(=O)Nc3nccs3)cc2)CCN1` the INHIBITION was 29.4%.
With `Cc1ncc(S(C)(=O)=O)c(N2CCCCCC2)n1` the INHIBITION was 2.97%.
For `CCc1csc(C2CCCN(C(=O)c3ccc(=O)n(CC)n3)C2)n1` (configuration not stated), the INHIBITION was 60.09%.
`COCc1csc(NC(=O)NCc2ccc(C)s2)n1` was tested, and the INHIBITION was 50.93%.
Compound `COc1ccnc(N(C)Cc2csc(C)n2)n1` has an INHIBITION of -21.99%.
Work on `CN(Cc1cc(F)ccc1C#N)CC(C)(CO)CO` yielded an INHIBITION of 55.36%.
`Cc1nc(CN2CCCC(Cn3cc(CCO)nn3)C2)c2ccccn12` (configuration not stated) was tested, and the INHIBITION was -27.82%.
`CCOC(=O)NC(CNC(=O)c1cn(C)cn1)CC(C)C` (configuration not stated) showed an INHIBITION of 60.9%.
With `Cc1noc([C@H]2C[C@H]3OCC[C@H]3N(Cc3ccc(F)cc3)C2)n1` the INHIBITION was 20.41%.
For `CCCc1cc(CNC2CCN(c3cc(C)nc(N)n3)CC2)on1`, the INHIBITION was -13.81%.
`Cn1cc(CN2CC[C@H](O)[C@@H]2Cc2ccncc2)cn1` was tested, and the INHIBITION was 23.94%.
